N-glyco inh – N-linked glycosylation inhibition; D54 ERlucT glycosylation luciferase reporter, 24 h; percent of 100 nM tunicamycin response; reporter increase, % at 12.5 µM; 360,000 tested, 0.23% active; AID 588692;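 active = mean luciferase reporter signal, scaled so untreated is 0 and the glycosylation-blocking control 100, at or above a set limit in every replicate; inconclusive = mean reaches the limit but not every replicate does; inactive = mean below the limit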;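 also: luciferase carries N-glycosylation sites so blocking glycosylation raises the light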
NSD2 inh – inhibitors of human histone methyltransferase NSD2 | 310,000 tested, 0.54% active | inhibition, % at 12.5 µM | O96028 | NSD2 peptide methylation, AlphaScreen, 120 min; in the data active = inhibition above about 50%
Target sequence (O96028 whole entry, looked up): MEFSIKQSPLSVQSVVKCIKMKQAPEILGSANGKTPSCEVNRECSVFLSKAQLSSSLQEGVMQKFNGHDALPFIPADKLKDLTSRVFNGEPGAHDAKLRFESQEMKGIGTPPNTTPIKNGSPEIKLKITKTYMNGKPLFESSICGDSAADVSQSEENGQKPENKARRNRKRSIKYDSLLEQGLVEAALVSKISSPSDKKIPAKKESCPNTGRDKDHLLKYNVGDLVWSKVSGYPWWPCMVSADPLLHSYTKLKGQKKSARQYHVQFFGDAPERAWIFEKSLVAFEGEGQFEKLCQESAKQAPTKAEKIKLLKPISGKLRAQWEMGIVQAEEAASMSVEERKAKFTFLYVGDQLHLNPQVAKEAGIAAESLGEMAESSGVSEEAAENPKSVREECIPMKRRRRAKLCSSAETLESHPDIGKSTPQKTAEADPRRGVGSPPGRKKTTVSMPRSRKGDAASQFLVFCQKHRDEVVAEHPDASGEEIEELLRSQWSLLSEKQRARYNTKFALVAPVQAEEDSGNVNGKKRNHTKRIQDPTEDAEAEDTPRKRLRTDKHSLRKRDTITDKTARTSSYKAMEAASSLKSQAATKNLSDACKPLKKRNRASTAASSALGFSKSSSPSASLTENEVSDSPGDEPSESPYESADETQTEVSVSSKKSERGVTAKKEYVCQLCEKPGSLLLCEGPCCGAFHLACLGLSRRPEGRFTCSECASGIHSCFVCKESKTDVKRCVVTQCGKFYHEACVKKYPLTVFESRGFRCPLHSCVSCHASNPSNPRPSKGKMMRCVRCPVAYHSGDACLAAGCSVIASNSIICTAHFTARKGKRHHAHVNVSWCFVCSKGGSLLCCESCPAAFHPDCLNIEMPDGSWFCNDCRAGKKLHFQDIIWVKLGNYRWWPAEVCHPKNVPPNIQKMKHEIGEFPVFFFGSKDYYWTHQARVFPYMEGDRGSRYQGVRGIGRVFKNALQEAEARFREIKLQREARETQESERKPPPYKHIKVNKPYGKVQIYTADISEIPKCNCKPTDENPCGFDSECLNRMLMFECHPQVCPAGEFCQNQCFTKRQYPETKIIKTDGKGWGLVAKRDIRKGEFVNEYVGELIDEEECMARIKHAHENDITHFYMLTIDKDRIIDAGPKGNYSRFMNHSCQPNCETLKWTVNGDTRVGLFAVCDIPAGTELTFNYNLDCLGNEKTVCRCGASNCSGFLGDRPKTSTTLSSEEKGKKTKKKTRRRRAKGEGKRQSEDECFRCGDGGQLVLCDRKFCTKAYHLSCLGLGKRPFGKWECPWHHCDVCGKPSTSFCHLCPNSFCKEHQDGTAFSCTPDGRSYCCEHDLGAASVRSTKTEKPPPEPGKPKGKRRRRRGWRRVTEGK
TRPM1 prom inh – MITF TRPM1 promoter inhibition in SK-MEL-5 cells. SK-MEL-5 TRPM1 promoter luciferase, 24 h. inhibition, % at 12.5 µM. 330,000 tested, 0.83% active. AID 488899;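 active = mean inhibition across replicates of 60% or more, whatever share of single replicates reaches that level; inconclusive = some that reach 60%, reason not given; inactive = mean inhibition across replicates below 60%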
PfHsp90 yeast 2 – growth inhibition of yeast expressing Plasmodium Hsp90; 310,000 tested, 0.32% active; inhibition, % at 9.4 µM; S. cerevisiae expressing PfHsp90, BacTiter-Glo ATP, 48 h; yeast lacking PDR1 and PDR3 efflux regulators;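 active = every replicate shows inhibition above about 80%, whatever the replicate mean, limit read from the data; inconclusive = mean inhibition reaches the set limit but some replicate falls short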
MITF TRPM1 HTS – MITF TRPM1 promoter activation in melanoma cells; 300,000 tested, 0.75% active; SK-MEL-5 TRPM1-promoter luciferase, 24 h; % of positive control, neutral wells = 0; activation, % at 12.5 µM;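 active = mean activation of at least 80% with every replicate also reaching 80%; inconclusive = mean reaches 80% but some replicate falls short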
Wnt act – activates Wnt/beta-catenin signaling in a reporter cell assay; activator, plate reader; activation, % at 9.35 µM; 300,000 tested, 1.2% active; AID 743398; in the data active = activation above about 30%, passing the limit was not always enough; inconclusive = no clear call, values can overlap the other calls
Numbers stand for hits; - = inactive; ? = inconclusive; . = not tested or not shown; + = active, no number. Hits are enriched below; roughly 2.9% of the tested compounds scored in any of these assays.

SMILES | N-glyco inh | NSD2 inh | TRPM1 prom inh | PfHsp90 yeast 2 | MITF TRPM1 HTS | Wnt act
CC1=C(N2CC2)C(=O)C(CO)=C(N2CC2)C1=O | - | . | 106.2 | - | . | -
CCN1C(=O)C(=C/C=C/c2ccco2)C(=O)N(CC)C1=S | - | - | - | - | - | -
C[C@H]1CNCCN1c1ccc(N2CC[C@@H](O)C2)c(C#N)c1 | . | . | . | . | . | -
Clc1ccc(COC(Cn2ccnc2)c2ccc(Cl)cc2Cl)c(Cl)c1 (stereo not given) | - | . | - | 81.1 | - | -
N#Cc1ccc2nc(-c3ccc(CN4CCC(n5c(=O)[nH]c6cc(Cl)ccc65)CC4)cc3)c(-c3ccccc3)nc2c1 | . | . | . | . | . | -
CC(=O)OC(C)(C)/C=C/C(=O)C(C)(O)C1C(O)CC2(C)C3CC=C4C(CC(O)C(=O)C4(C)C)C3(C)C(=O)CC12C (stereo not given) | - | - | 88.4 | - | . | -
Cn1c(O)c(Cc2ccc(OCc3ccccc3)cc2)c(=O)n(C)c1=O | - | - | - | - | - | 33.3
O=C(c1ccccc1)c1cn(CC(=O)N2CCOCC2)c2ccccc12 | - | - | - | - | - | .
O=C(NC1CCCCC1)Oc1cc2oc(=O)sc2cc1Cl | - | 67.1 | - | - | - | -
Cc1cc(N=Nc2ccccc2C)ccc1N | - | . | - | - | - | 55.3
C=CCn1c(=O)c(C=Nc2cccc([N+](=O)[O-])c2)c(O)n(CCCC)c1=O | - | - | - | - | - | -
O=C1NC(=O)N(Cc2ccccc2)C(=O)/C1=C/C=C/c1ccco1 | 32.1 | - | 88.4 | - | - | -
CN1C(=O)/C(=C/c2cccn2-c2ccc3ccccc3c2)C(=O)NC1=S | - | - | ? | - | - | .
Cc1cccc2nc(-c3ccccc3)c(-c3ccc(CN4CCC(n5c(=O)[nH]c6cc(Cl)ccc65)CC4)cc3)nc12 | . | - | . | . | . | -
C=CCn1c(O)c(/C(C)=N/N2CCCCCC2)c(=O)[nH]c1=O | - | - | - | - | - | -
Cc1ccc(OCCOc2cccc(C=C3C(=O)NC(=O)NC3=O)c2)cc1 | - | - | - | - | - | 36.7
CCOc1ccc(-c2cc(C(=O)N3CCC4(CC3)OCCO4)c3ccccc3n2)cc1 | - | - | - | - | 100.0 | -
CN1OC[C@@H]2CN3C4(C[C@@H]21)c1ccccc1C3(c1ccccc1)c1ccccc14 | . | . | . | . | . | -
Cc1cc(C)cc(N2C(=O)NC(=O)/C(=C\c3cccn3-c3ccccc3)C2=O)c1 | - | - | 66.2 | - | - | -
CC(=NCCc1ccccc1)c1c(O)n(C)c(=O)n(C)c1=O | - | - | - | - | - | -
O=C1NC(=S)NC(=O)C1C/C=C/c1ccccc1 | - | - | - | - | - | -
CC(C)N1CCN(c2ccc(O)cc2)CC1 | - | - | - | - | - | -
CCC(C)C1NC(=O)C(NC(=O)C(CC(C)C)N(C)C(=O)C2CCCN2C(=O)C(C)O)C(C)OC(=O)C(Cc2ccc(OC)cc2)N(C)C(=O)C2CCCN2C(=O)C(CC(C)C)NC(=O)[C@H](C)C(=O)[C@H](C(C)C)OC(=O)CC1O (stereo not given in full) | - | - | 105.3 | - | . | -
COC(COC(N)=O)C1=C(N2CC2)C(=O)C(C)=C(N2CC2)C1=O (stereo not given) | - | - | - | - | . | -
CC(=O)OC(C)(C)/C=C/C(=O)[C@](C)(O)[C@H]1[C@H](O)C[C@@]2(C)[C@@H]3CC=C4[C@H](C[C@H](O)C(=O)C4(C)C)[C@]3(C)C(=O)C[C@]12C | - | . | 88.3 | - | - | .
SMILES | N-glyco inh | NSD2 inh | TRPM1 prom inh | PfHsp90 yeast 2 | MITF TRPM1 HTS | Wnt act
C/C=C1\CN2[C@H]3C[C@@]45c6ccccc6N(C)[C@H]4[C@@H]2CC1C3[C@H]5O (stereo not given in full) | - | . | - | - | - | -
COc1cc(/C=C/[N+](=O)[O-])ccc1O | 29.2 | . | - | - | - | -
COc1cc(/C=C(/C)[N+](=O)[O-])ccc1OCc1ccccc1Cl | - | . | 91.0 | - | - | -
CC(=O)OC1CC(OC2C(O)CC(OC3C(O)CC(OC4CCC5(C)C(CCC6C5CCC5(C)C(C7=CC(=O)OC7)CCC65O)C4)OC3C)OC2C)OC(C)C1OC1OC(CO)C(O)C(O)C1O (stereo not given) | - | - | 80.0 | - | - | -
O=P(O)(O)COc1ccccc1O | - | - | - | - | - | -
O=C1NC(=O)N(c2cccc(Cl)c2)C(=O)/C1=C\c1ccc(Sc2nc3ccccc3[nH]2)o1 | - | 70.6 | - | - | - | -
c1ccc2c(c1)-c1cccc3cccc-2c13 | - | . | - | - | - | -
COc1ccc(OC(=O)N(C)C[C@@H]2OCc3cnnn3CCCC(=O)N([C@@H](C)CO)C[C@@H]2C)cc1 | - | . | . | . | . | -
COc1ccc(-c2cc(C(=O)N3CCC4(CC3)OCCO4)c3ccccc3n2)cc1 | - | - | - | - | - | -
Cc1cc(C)cc(OCCOc2cccc(C=C3C(=O)NC(=O)NC3=O)c2)c1 | - | - | - | - | . | -
O=C1NC(=S)NC(=O)C1=Cc1cccn1-c1ccc(O)cc1 | - | . | 94.1 | - | - | -
CC(=O)OC1(C)CC(C)C(=O)C(C(O)CC2CC(=O)NC(=O)C2)C1 (stereo not given) | - | . | 84.0 | 105.2 | - | -
ClCCOCCCl | 85.1 | . | - | - | - | -
CCCCn1c(=O)c(C=Nc2cccnc2Cl)c(O)n(CCCCl)c1=O | - | - | - | - | - | 51.3
O=C(NCCN1CCC2(CC1)C(=O)NCN2c1ccccc1)C(c1ccccc1)c1ccccc1 | . | . | . | . | . | -
O=C(Nc1ccccc1)N1Cc2cc(Br)ccc2-n2nncc2C1 | . | . | . | . | . | -
CCN(CC)c1ccc(/C=C/[N+](=O)[O-])cc1 | - | - | - | - | - | -
C[CH2][Hg][S]c1ccccc1C(=O)O | 63.2 | . | 95.1 | 108.6 | - | -
Brc1csc(N2CCNCC2)n1 | . | - | . | . | . | .
ClC1C(Cl)C(Cl)C(Cl)C(Cl)C1Cl (stereo not given) | - | . | - | - | - | -
CC(=O)OC(C)(C)/C=C/C(=O)C(C)(O)C1[C@H](O)C[C@@]2(C)C3CC=C4C(CC[C@@H](O)C4(C)C)[C@]3(CO)C(=O)C[C@]12C (stereo not given in full) | - | - | 84.9 | - | - | -
C[C@@H]1C[C@@H]([C@H](O)CC2CC(=O)NC(=O)C2)C(=O)[C@@H](C)C1 | - | . | 78.7 | + | - | -
Cn1c(CN2CCN(C(=O)COc3ccccc3)CC2)nc2cc([N+](=O)[O-])ccc21 | - | . | - | . | - | -
CC(C)COC(=O)c1ccccc1C(=O)OCC(C)C | - | . | - | - | - | -
CC(=NNC(=S)N1CC2CCC(CC2)C1)c1nccs1 | - | - | - | 121.4 | - | -
O=C1NC(=O)N(c2ccccc2F)C(=O)/C1=C/c1ccc(Sc2nc3ccccc3[nH]2)o1 | - | 87.0 | - | - | - | -
c1ccc2c(c1)[IH]c1ccccc1-2 | 53.7 | . | 88.2 | - | - | -

Assay outcomes as filed in PubChem BioAssay.
